These results are taken from PubChem BioAssay (NCATS).

Unmarked numbers belong to inactive results. Records with an inconclusive call do not appear. Activity calls are given as the source filed them. The call rests on the fitted dose curve; in most records, active means well fitted curve in the direction sought with a large enough effect; inconclusive means small, poorly fitted or top-dose-only effect, or another doubt; inactive means no such curve, though single readings can be large; an effect the other way counts as inactive or inconclusive.

Assay [1] deals with Glutathione peroxidase 1 (Homo sapiens) (UniProt P07203). Put plainly: Primary qHTS Assay for Inhibitors of Recombinant Selenoprotein Glutathione Peroxidase 1 (GPX1) (AID 1845191). Further: nearly all actives have a fitted effect of over 65% in size. Further: potency means the concentration at half of the fitted maximal effect. On activity, negative = inhibition: on the % scale 0 is the no-effect control and ±100 the full control effect. The procedure, abridged: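 GR-coupled assay: compounds preincubated 30 min at room temperature with GPX1, then reaction started with CHP; final 10 nM GPX1, 1 mM GSH, 0.5 mM CHP, 0.5 mM NADPH, 100 nM GR, 0.01% BSA, pH 7.5 Tris buffer. NADPH fluorescence (340/450 nm) read at 0 and 15 min.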
Glutathione peroxidase 1 (Homo sapiens), sequence (P07203 whole entry, looked up): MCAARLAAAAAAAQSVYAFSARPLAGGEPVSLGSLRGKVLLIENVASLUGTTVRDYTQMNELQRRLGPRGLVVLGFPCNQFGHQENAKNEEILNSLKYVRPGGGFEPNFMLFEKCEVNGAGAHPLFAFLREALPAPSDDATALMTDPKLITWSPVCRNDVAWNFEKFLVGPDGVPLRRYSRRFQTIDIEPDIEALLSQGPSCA
For orientation: Quantitative high-throughput screening tests each substance at several concentrations.

Assay [2] deals with Phospholipid hydroperoxide glutathione peroxidase GPX4 (Homo sapiens) (UniProt P36969). Nature of the assay: Primary qHTS Assay for Inhibitors of Recombinant Selenoprotein Glutathione Peroxidase 4 (GPX4) (AID 1845192). Further: nearly all actives have a fitted effect of over 65% in size. On activity change, negative = inhibition: series mostly up to about 50 µM; on the % scale 0 is the no-effect control and ±100 the full control effect. The procedure, abridged:
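GR-coupled assay: recombinant GPX4 preincubated 30 min with compound at room temperature; final 200 nM GPX4, 1 mM GSH, 0.5 mM cumene hydroperoxide, 0.5 mM NADPH, 100 nM GR, 0.01% BSA, pH 7.5 Tris. NADPH fluorescence (340/450 nm) read at 0 and 15 min.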

Assay [3] concerns the target Luciferin 4-monooxygenase (Photinus pyralis) (UniProt P08659). Nature of the assay: Primary firefly luciferase (FLuc) qHTS assay for identification of artifact compounds. (AID 1845220). Further: nearly all actives have a fitted effect of over 60% in size. Further: potency means the concentration at half of the fitted maximal effect.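 On activity change, negative = inhibition: series mostly up to about 54 µM; plate controls were DMSO vehicle for no effect and no enzyme for full effect.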 In short, it runs like this:
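D-luciferin and ATP (10 uM each, final) in Tris acetate buffer pH 7.6 were incubated with compounds for 15 min at room temperature. The reaction was started with 10 nM Photinus pyralis luciferase and luminescence read after 5 min. Percent inhibition was fitted to a 4-parameter Hill equation.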

Assay [4] can be described thus: Primary fluorescence-based thiol-reactive (MSTI) qHTS assay for identification of artifact compounds. (AID 1845221). Further: nearly all actives have a fitted effect of over 65% in size. Further: potency means the concentration at half of the fitted maximal effect. The procedure, abridged:
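In PBS pH 7.4 with 2% DMSO, each compound met 4 uM MSTI for one hour at ambient temperature, shielded from light, before fluorescence detection.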

Assay [5] has as its system Nanoluciferase (engineered Oplophorus gracilirostris luciferase). Nature of the assay: Primary Nanoluciferase (NLuc) qHTS assay for identification of artifact compounds. (AID 1845222).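 Further: series mostly up to about 54 µM; 0% = DMSO and -100% = no enzyme.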 The procedure, abridged:
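Diluted conditioned medium from NLuc-expressing S16 cells treated with compounds for 15 min at room temperature, then Nano-Glo substrate added; luminescence read after 5 min. Percent inhibition versus no-enzyme and DMSO controls fitted to 4-parameter Hill equation.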

Assay [6] in a line: Primary redox qHTS assay for identification of artifact compounds. (AID 1845223).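 Further: 0% = DMSO and 100% = reference compound.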 In short, it runs like this: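 Amplex Red (25 uM) and HRP (250 mU/mL) in HBSS, with compounds for 15 min, then 250 uM DTT for 30 min, room temperature, dark. Fluorescence 525/598 nm read; normalized to DMSO and 10 uM DA3003; Hill fit.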

Phospholipid hydroperoxide glutathione peroxidase GPX4 (Homo sapiens), sequence (P36969 whole entry, looked up): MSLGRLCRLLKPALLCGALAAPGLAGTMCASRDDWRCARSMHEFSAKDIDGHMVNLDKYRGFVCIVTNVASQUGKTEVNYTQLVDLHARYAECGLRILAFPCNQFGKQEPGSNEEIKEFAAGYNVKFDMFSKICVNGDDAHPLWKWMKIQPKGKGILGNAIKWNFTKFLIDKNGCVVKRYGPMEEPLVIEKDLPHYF

In the case of `C[C@H]1[C@H](O)O[C@@H]2O[C@@]3(C)CC[C@H]4[C@H](C)CC[C@@H]1[C@@]24OO3`, the Potency result in assay [1], in assay [2], in assay [3], in assay [4], in assay [5] and in assay [6] was “inactive” throughout.
Take `CC(=O)N[C@@H](C(=O)O[C@H]1CCC(C)(C)[C@@H]2CCC3=C(COC3=O)[C@@]12C)C(C)C`: the Potency result in assay [1], in assay [2], in assay [3], in assay [4], in assay [5] and in assay [6] was “inactive” each time.
Regarding `CC(C)c1ccc(CO)cc1O[C@@H]1O[C@H](CO)[C@@H](O)[C@H](O)[C@H]1O`, the Potency result in assay [1], in assay [2], in assay [3], in assay [5] and in assay [6] was “inactive” each time. Also, in assay [4], the Potency is 13.1 µM (active).
On to `C[C@H](NC(=O)CCc1nc2ccccc2c(=O)[nH]1)c1ccccc1`, for which the Potency result in assay [1], in assay [2], in assay [3], in assay [4] and in assay [6] was “inactive” in each case.
On to `C/C=C1\[C@H](O[C@@H]2O[C@H](CO)[C@@H](O)[C@H](O)[C@H]2O)OC=C2C(=O)OCCc3ccc(O)c(c3)Oc3ccc(cc3)CCOC(=O)C[C@H]21`, for which the Potency entry in assay [1], in assay [2], in assay [3] and in assay [5] was “inactive” in each case.
`CC(O)/C=C/C1(O)C(C)C(O[C@@H]2O[C@H](CO)[C@@H](O)[C@H](O)[C@H]2O)C(O)CC1(C)C` (some centres not stated): the Potency entry in assay [1], in assay [2], in assay [3] and in assay [5] was “inactive” in each case.
Regarding `C[C@@H]1[C@H]2[C@H](O[C@@H]3O[C@H](CO)[C@@H](O)[C@H](O)[C@H]3O)OC=C(C(=O)O)[C@H]2C[C@@H]1O`, the Potency entry in assay [1], in assay [2], in assay [3] and in assay [5] was “inactive” each time.
With `CC(=O)CC1CCC(C(C)C(=O)OCC(O)CO)O1` (configuration not stated), the Potency entry in assay [1], in assay [2], in assay [3] and in assay [5] was “inactive” in each case.
Consider `Cc1nc(C)c(-c2ccc(C3CCC(CC(=O)O)CC3)cc2)nc1C(N)=O` (configuration not stated), for which the Potency result in assay [1], in assay [2], in assay [3], in assay [4] and in assay [6] was “inactive” in each case.
Consider `CCCCNc1ncc2c(-c3ccc(CN4CCN(C)CC4)cc3)cn(C3CCC(O)CC3)c2n1` (configuration not stated), for which the Potency entry in assay [1], in assay [2], in assay [3] and in assay [5] was “inactive” in each case.
In the case of `COc1ccc(-c2cnc3ccc(NCc4ccc(S(N)(=O)=O)cc4)nn23)cc1OC`, the Potency entry in assay [1], in assay [2], in assay [3] and in assay [5] was “inactive” in each case.
On to `COC(=O)C1=C2Nc3ccccc3C23CCN2CCCC(C(C)O)(C1)C23` (configuration not stated), for which the Potency result in assay [1], in assay [2], in assay [3] and in assay [5] was “inactive” throughout.
With `CC1(C)C=CN2C(=O)C3=CCCN3C(=O)[C@@H]2C[C@@]12Nc1ccccc1C2=O`, the Potency entry in assay [1], in assay [2], in assay [3] and in assay [5] was “inactive” each time.
With `CC(O)CCC1C(CO[C@@H]2O[C@H](CO)[C@@H](O)[C@H](O)[C@H]2O)CC(O)CC1(C)C` (some centres not stated), the Potency entry in assay [1], in assay [2], in assay [3] and in assay [5] was “inactive” throughout.
Consider `CC(C)=CCC/C(C)=C/Cc1ccc(O)c(C2OC(=O)c3cc(C(=O)O)cc(O)c32)c1O` (configuration not stated), for which the Potency result in assay [1], in assay [2], in assay [3] and in assay [5] was “inactive” in each case.
Consider `CC(C)(C)Nc1nc(Nc2ccc(C(N)=O)cc2)cc(N)c1C#N`, for which the Potency in assay [1] was 22.7 µM (active). Further, the Potency entry in assay [2], in assay [3] and in assay [5] was “inactive” each time.
Take `CC(C)c1cc(CNc2nc(Nc3cc(C4CC4)[nH]n3)cc(N3CCN(C)CC3)n2)on1`: the Potency entry in assay [1], in assay [2], in assay [3] and in assay [5] was “inactive” throughout.
Take `CC/C=C\CC1C(=O)C=CC1(CCCCCCCC(=O)O)OC(C)=O` (configuration not stated): the Potency entry in assay [1], in assay [2], in assay [3] and in assay [5] was “inactive” each time.
For the compound `CC(=O)OC/C=C(\C)C(CC1C(C)=C(OC(C)=O)C(=O)C2C(C)(C)C(O)CCC12C)OC(C)=O` (configuration not stated), the Potency entry in assay [1], in assay [2], in assay [3] and in assay [5] was “inactive” in each case.
On to `COc1cc(C(=O)OC[C@H]2O[C@@H](Oc3ccccc3/C=C/C(=O)O)[C@H](O)[C@@H](O)[C@@H]2O)cc(OC)c1OC`, for which the Potency result in assay [1], in assay [2], in assay [3] and in assay [5] was “inactive” in each case.
For `COc1ccc(/C=C/C(=O)O[C@H]2[C@H](O[C@H]3[C@@H]4C=CO[C@@H](O[C@@H]5O[C@H](CO)[C@@H](O)[C@H](O)[C@H]5O)[C@@H]4[C@@]4(CO)O[C@@H]34)O[C@@H](C)[C@H](O)[C@H]2OC(C)=O)cc1`, the Potency result in assay [1], in assay [2], in assay [3] and in assay [5] was “inactive” in each case.
For `COc1cc(N)c(Cl)cc1C(=O)NC[C@@H]1CCN2CCC[C@@H]12`, the Potency entry in assay [1], in assay [2], in assay [3] and in assay [5] was “inactive” throughout.
In the case of `CC12CCC3c4ccc(O)cc4CCC3C1CC(OC1OC(C(=O)O)C(O)C(O)C1O)C2O` (configuration not stated), the Potency result in assay [1], in assay [2], in assay [3], in assay [4] and in assay [6] was “inactive” each time.
Take `C[C@@H]1O[C@@H](O[C@H]2[C@H](O)[C@@H](O)[C@H](O[C@H]3[C@H](O[C@H]4CC[C@@]5(C)C(=CC[C@@H]6C5CC[C@]5(C)[C@@H]7[C@H](C[C@@H]65)O[C@]5(CC[C@@](C)(CO[C@@H]6O[C@H](CO)[C@@H](O)[C@H](O)[C@H]6O)O5)[C@H]7C)C4)O[C@H](CO)[C@@H](O)[C@@H]3O)O[C@@H]2CO)[C@H](O)[C@H](O)[C@H]1O` (some centres not stated): the Potency result in assay [1] and in assay [2] was “inactive” each time. Besides, the activity change, negative = inhibition in assay [3] was -0.0839% [at 11.6 µM]. Moreover, in assay [5], the activity, negative = inhibition was 1.75% [at 11.6 µM].
As for `CO[C@H]1/C=C\O[C@@]2(C)Oc3c(C)c(O)c4c(O)c(c5c(nc6cc(C)ccn65)c4c3C2=O)NC(=O)/C(C)=C\C=C/[C@H](C)[C@H](O)[C@@H](C)[C@@H](O)[C@@H](C)[C@H](OC(C)=O)[C@@H]1C`, the Potency entry in assay [1], in assay [2], in assay [3] and in assay [5] was “inactive” in each case.
Take `OCC(CO[C@@H]1O[C@H](CO)[C@@H](O)[C@H](O)[C@H]1O)c1ccc2c(c1)OCO2` (some centres not stated): the Potency result in assay [1], in assay [2], in assay [3] and in assay [5] was “inactive” throughout.
Consider `C=C(C)C(=O)OC1CC2(C)OC(=CC2=O)C(=C)CC2OC(=O)C(COC)C12` (configuration not stated), for which the Potency entry in assay [1], in assay [2] and in assay [5] was “inactive” each time. In assay [3], the Potency is 10.5 µM (active).
